Data on 40 compounds can be found in PubChem BioAssay (Tox21).

Inconclusive results are not listed. Values without a mark were called inactive. Activity calls are given as the source filed them. Calls follow the shape of the dose curve; as a rule, active = well fitted inhibition curve with a large enough effect in the repeat runs; inconclusive = weak or mixed curves; inactive = no such curve, though single readings can be large or run the other way.
% is scaled to controls: 0 for no effect and ±100 for the full control effect; potency is read from the fitted curve at half-maximal effect.

Sequence of Cytochrome P450 1A2 (Homo sapiens) (P05177 whole entry, looked up): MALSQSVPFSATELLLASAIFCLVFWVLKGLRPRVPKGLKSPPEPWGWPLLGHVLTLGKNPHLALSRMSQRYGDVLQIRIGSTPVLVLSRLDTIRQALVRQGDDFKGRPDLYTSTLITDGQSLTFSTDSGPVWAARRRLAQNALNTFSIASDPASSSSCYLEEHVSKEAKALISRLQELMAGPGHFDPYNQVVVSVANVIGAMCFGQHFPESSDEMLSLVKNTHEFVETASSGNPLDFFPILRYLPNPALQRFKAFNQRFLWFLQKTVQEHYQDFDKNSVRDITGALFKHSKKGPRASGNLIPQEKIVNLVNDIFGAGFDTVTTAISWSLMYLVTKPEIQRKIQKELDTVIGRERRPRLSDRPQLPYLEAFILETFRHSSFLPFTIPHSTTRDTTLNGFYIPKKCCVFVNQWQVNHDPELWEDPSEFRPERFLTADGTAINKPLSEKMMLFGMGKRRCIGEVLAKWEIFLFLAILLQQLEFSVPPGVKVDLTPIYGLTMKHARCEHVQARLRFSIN

The experiment addresses Cytochrome P450 1A2 (Homo sapiens) (UniProt P05177). The experiment is described as follows: Cytochrome P450 Family 1 Subfamily A Member 2 (CYP1A2) small molecule antagonists: luciferase reporter qHTS assay (AID 1671199). Also: nearly all actives have a fitted effect of over 50% in size. The following applies: P450-Glo CYP1A2 enzyme, luciferin luminescence, 1 h; series mostly up to 115 µM. From the text:
National Center for Advancing Translational Sciences [NCATS]
U.S. Environmental Protection Agency [EPA]
National Institutes of Environmental Health Sciences [NIEHS]
National Toxicology Program [NTP]
U.S. Food and Drug Administration [FDA]
Cytochrome P450 (CYP) enzymes are membrane-bound hemeproteins that play a key role in metabolism of drugs and xenobiotics. Evaluation of the effect of chemicals on CYP isozymes is useful to minimize the adverse drug reactions and toxicities in drug development process. Tox21 chemicals were tested for their effect on CYP enzyme activities by using P450-Glo (TM) screening systems (Promega Corporation, Madison, WI). These systems provide a luminescent method containing proluciferin substrates and are converted to luciferin products by CYP isozymes. The luciferin products formed are detected with a luciferin detection reagent, and the amount of light produced is proportional to CYP activity. P450-Glo (TM) CYP1A2 screening system (Catalog. No. V9770) was used to detect the compounds that interfere in CYP1A2 activity. The positive control compound used for CYP1A2 assay is furafylline (Sigma-Aldrich, St. Louis, MO).
Tox21 Assay Protocol Summary:
Two ul of enzyme-substrate mix was dispensed into medium binding white/solid 1536-well plates (Greiner Bio-One North America Inc., Monroe, NC) using a BioRaptr Flying Reagent Dispenser (FRD, Beckman Coulter, Brea, CA). Compounds dissolved in DMSO and positive control (furafyllline) were transferred to the assay plates at 23 nl using a Pintool station (Wako, San Diego, CA). The assay plates were incubated at room temperature for 10 min. Then 2 ul of NADPH regeneration solution was added to each well of the assay plates using an FRD and incubated at room temperature for 1 h. The reaction was stopped by adding 4 ul of detection reagent using an FRD and after 20 min incubation at room temperature the luminescence signal was measured using a ViewLux plate reader (Perkin Elmer, Shelton, CT). Data were expressed as relative luminescence units.
In general terms: A reporter such as luciferase makes a cellular process visible.
Consider `Oc1ccc(Cl)c(Cl)c1`, for which the Potency was 39.3 µM (active).
Still for that read-out and setting: then `CNC(=O)/C=C(\C)OP(=O)(OC)OC`, with 28.3 µM (active); and `Cc1cc(C2CC2)nc(Nc2ccccc2)n1`, with 2.52 µM (active).
On the same count and under the same terms, then `Nc1nc(N)nc(Cl)n1`, with “inactive”.
Still for that read-out and setting: the same measure for `Nc1c(Cl)c(Cl)c(Cl)c(Cl)c1Cl`: 1.3 µM (active); for `O=C(CCCCl)c1ccc(F)cc1`: 11.5 µM (active).
`ClCBr`: the Potency result was “inactive”.
Still for that read-out and setting: the same measure for `CC(C)[C@@H](Nc1ccc(C(F)(F)F)cc1Cl)C(=O)OC(C#N)c1cccc(Oc2ccccc2)c1` (stereo not given in full): “inactive”; for `CC#C[C@]1(O)CC[C@H]2[C@@H]3C[C@H](C)C4=CC(=O)CC[C@]4(C)[C@H]3CC[C@@]21C`: “inactive”; for `c1ccc(Nc2ccc(Nc3ccccc3)cc2)cc1`: 31.6 µM (active).
The same measure, in the same setting: the same measure for `Oc1cc(Cl)c(Cl)c(Cl)c1Cl`: 27.6 µM (active).
For the compound `FC(F)C(F)(F)OCC(Cn1cncn1)c1ccc(Cl)cc1Cl` (stereo not given), the Potency was 7.06 µM (active).
On the same count and under the same terms, the same measure for `ClC1=C(Cl)[C@]2(Cl)[C@H]3[C@H]([C@@H]4C=C[C@H]3C4)[C@@]1(Cl)C2(Cl)Cl`: “inactive”.
Still for that read-out and setting: the same measure for `CCOP(=S)(OCC)Oc1cc(C)nc(N(CC)CC)n1`: 3.56 µM (active); for `O=C(Nc1ccc(F)cc1F)c1cccnc1Oc1cccc(C(F)(F)F)c1`: 7.81 µM (active); for `C=CC(=C)C`: “inactive”.
On the same count and under the same terms, the same measure for `Nc1ccccc1-c1ccccc1`: 35.4 µM (active); for `Oc1cc(Cl)cc(Cl)c1`: 32 µM (active).
For the compound `COc1ccc2c(c1OC)C(=O)O[C@@H]2[C@H]1c2cc3c(cc2CCN1C)OCO3`, the Potency was 31.4 µM (active).
On the same count and under the same terms, then `CN1CCc2cc(Cl)c(O)cc2[C@H]2c3ccccc3CC[C@@H]21`, with “inactive”.
Still for that read-out and setting: then `CC[C@H](C)[C@H]1O[C@]2(C=C[C@@H]1C)C[C@@H]1C[C@@H](C/C=C(\C)[C@@H](O[C@H]3C[C@H](OC)[C@@H](O[C@H]4C[C@H](OC)[C@@H](NC)[C@H](C)O4)[C@H](C)O3)[C@@H](C)/C=C/C=C3\CO[C@@H]4[C@H](O)C(C)=C[C@@H](C(=O)O1)[C@]34O)O2`, with 35.6 µM (active).
For `Clc1c(Cl)c(Cl)c(Cl)c(Cl)c1Cl`, the activity change, negative = inhibition is -10.9% [at 10.5 µM].
With `C[C@]12CC[C@H]3[C@@H](CCC4=CC(=O)CC[C@@H]43)[C@@H]1CC[C@@H]2OC(=O)CCc1ccco1`, the Potency result was “inactive”.
On the same count and under the same terms, the same measure for `C[C@@H]1CC2=CC(=O)CC[C@@H]2[C@H]2CC[C@@]3(C)[C@@H](CC[C@]3(C)O)[C@@H]21`: “inactive”; for `C#CC1(O)CCCCC1`: “inactive”; for `N#Cc1sc2c(=O)c3ccccc3c(=O)c=2sc1C#N`: 31.7 µM (active).
Take `Cc1c([N+](=O)[O-])c(C)c([N+](=O)[O-])c(C(C)(C)C)c1[N+](=O)[O-]`: the Potency is 5.03 µM (active).
Same read-out and setting: then `O=C(N[C@@H]1N=C(c2ccccc2F)c2cccc3c2N(CC3)C1=O)c1cc2ccccc2[nH]1`, with “inactive”.
The same measure, in the same setting: the same measure for `CCOP(=S)(OCC)SC(CCl)N1C(=O)c2ccccc2C1=O` (stereo not given): 63.3 µM (active); for `CC(C)C(Br)C(=O)NC(N)=O` (stereo not given): “inactive”; for `O=P(Cl)(Cl)Cl`: 23.9 µM (active).
For `N#Cc1ccc(N(CC(N)=O)CC(F)(F)F)cc1C(F)(F)F`, the Potency is 39.9 µM (active).
Same read-out and setting: the same measure for `O=C1C2(Cl)C3(Cl)C4(Cl)C(Cl)(Cl)C5(Cl)C3(Cl)C1(Cl)C5(Cl)C24Cl` (stereo not given): “inactive”.
Take `CC1CCCC1`: the Potency was 39.3 µM (active).
On the same count and under the same terms, the same measure for `O=C(Cl)c1ccccc1F`: “inactive”; for `[O]=[Cr](=[O])([OH])[O][Cr](=[O])(=[O])[OH]`: “inactive”; for `O=[N+]([O-])C(Br)Br`: “inactive”.
`Cc1ccc(C)c2ccccc12`: the Potency entry is “inactive”.
The same measure, in the same setting: then `C[N+]1(C)[C@@H]2CC[C@H]1CC(OC(=O)C(CO)c1ccccc1)C2` (stereo not given in full), with “inactive”; and `N#CC(C#N)=NNc1cccc(Cl)c1`, with 8.94 µM (active).
